From PubChem BioAssay (NCI)
Values joined by “and” are separate entries in the source; they are usually repeats but may differ in a detail not shown here. Equal values may be shown once. This is part of a sample that, as a whole, favours compounds with a hit. Of some 79,000 tested, about 15% had one in any assay. A number with no mark means an inactive call. Active and inactive are the calls of the source. No stated cut-off is given here; in the data, active means growth inhibition above about 70%; inactive means the rest.

Key:
[1] = NCI Yeast Anticancer Drug Screen. Data for the rad50 strain (AID 155);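 further: 0% = growth of vehicle-only cultures of the same strain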; conditions: S. cerevisiae rad50 strain growth inhibition, stronger effect = higher value
Summary of the method: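 Readout: growth inhibition relative to vehicle-treated cultures. Compound exposure was carried out in a genetically defined yeast strain deficient in DNA damage repair.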

[2] = NCI Yeast Anticancer Drug Screen. Data for the mec2-1 strain (AID 157); conditions: S. cerevisiae mec2-1 strain, stronger effect = higher value
Summary of the method: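 Using mec2-1 yeast: add compound, measure growth, express inhibition versus vehicle-treated cultures.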

[3] = NCI Yeast Anticancer Drug Screen. Data for the cln2 rad14 strain (AID 165);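 further: 0% = growth equal to vehicle treated cultures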; conditions: S. cerevisiae cln2 rad14 strain, stronger effect = higher value
Summary of the method: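 Yeast strain cln2 rad14, bearing defects in cell cycle control and DNA repair, serves as the test system; values reflect growth inhibition compared with vehicle.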

[4] = NCI Yeast Anticancer Drug Screen. Data for the bub3 strain (AID 167); conditions: S. cerevisiae bub3 mutant strain, stronger effect = higher value
Summary of the method: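 Readout: yeast growth inhibition, expressed relative to vehicle-only wells. The test organism is a mutant strain from a panel with lesions in DNA repair or checkpoint genes.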

[5] = NCI Yeast Anticancer Drug Screen. Data for the mlh1 rad18 strain (AID 175); conditions: S. cerevisiae mlh1 rad18 strain growth inhibition, stronger effect = higher value
Summary of the method: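 Steps: expose repair-defective yeast to compound; measure growth; express inhibition against vehicle-treated controls.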

[6] = NCI Yeast Anticancer Drug Screen. Data for the sgs1 mgt1 strain (AID 161);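 further: 0% = growth of cultures given vehicle only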; conditions: S. cerevisiae sgs1 mgt1 strain, stronger effect = higher value
Summary of the method: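 Compounds are added to genetically altered yeast, and growth is compared with cultures given vehicle alone to give percent inhibition.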

[7] = at 5.0 µM (retest, dose inferred, filed as 0.5)
[8] = at 50.0 µM (retest, dose inferred, filed as 5.0)

Row | Structure (SMILES) | growth inhibition [1, 7] | growth inhibition [1, 8] | growth inhibition ([1]; at 50.0 µM) | growth inhibition [2, 7] | growth inhibition [2, 8] | growth inhibition ([2]; at 50.0 µM) | growth inhibition [3, 7] | growth inhibition [3, 8] | growth inhibition ([3]; at 50.0 µM) | growth inhibition [4, 7] | growth inhibition [4, 8] | growth inhibition ([4]; at 50.0 µM) | growth inhibition [5, 7] | growth inhibition [5, 8] | growth inhibition ([5]; at 50.0 µM) | growth inhibition [6, 7] | growth inhibition [6, 8] | growth inhibition ([6]; at 50.0 µM)
1 | CS/C([S-])=N/N=C(C)C.CS/C([S-])=N/N=C(C)C.[Ni+2] | 34% | 94% (active) | 93.8% (active) | 19% | 96% (active) | 57% | 11% | 89% (active) | -13.8% | 72% (active) | 96% (active) | 79.8% (active) | 72% (active) | 97% (active) | 74.8% (active) |  |  | 
2 | CC(=O)C(CN(C)C)C(c1ccccc1)c1c(O)c2ccccc2oc1=O (stereo not given) | 22% | 22% | 65.7% | 20% | 20% | 54.4% | -4% | -4% | 64% | 13% | 13% | 59.6% | 17% | 17% | 64.2% |  |  | 
3 | CCOc1cc(/C=C/[N+](=O)[O-])ccc1O |  |  |  | -44% | 73% (active) | 65.8% | -52% | 75% (active) | 55% | -60% | 90% (active) | 43.4% | -93% | 94% (active) | 96.6% (active) | -46% | 95% (active) | 77.7% (active)
4 | O=C(CCl)OCC(Cl)Cl | 3% | 2% | 1.25% | 4% | 2% | -2.5% | 2% | -4% | 19.6% | -2% | -3% | 6.65% | 9% | 3% | 20.6% |  |  | 
5 | N=C(N)SCc1ccccc1 |  |  | -2.55% [middle of 5 runs] |  |  | -2.2% [middle of 5 runs] |  |  |  |  |  | -5.6% [middle of 5 runs] |  |  |  |  |  | 7.55% [middle of 5 runs]
6 | C=Cc1ccccc1 (tested in a mixture with another compound) | -1% | 2% | 16.1% and 1.1% and -7.7% | -6% | 0% | -1.35% and 6.9% and -3.75% |  |  |  | -5% | -4% | 23.4% and 14.5% and 6.1% | -1% | 1% | 12.4% and 31.1% and -6.6% | -2% | -1% | -11.2% and -6.85% and -12.4%
7 | Cc1cn(CC2C=CC(CS[As](C)C)O2)c(=O)[nH]c1=O (stereo not given) |  |  |  | 1% | 83% (active) | 92.2% (active) | 0% | 95% (active) | 72% (active) | 0% | 45% | 53% | -1% | 84% (active) | 99.1% (active) | 4% | 98% (active) | 94.8% (active)
8 | O=C(N/N=C/c1cc(Cl)cc(Cl)c1[O-])c1ccccc1O.O=C(N/N=C/c1cc(Cl)cc(Cl)c1[O-])c1ccccc1O.[Zn+2] | 93% (active) | 63% | 94.5% (active) |  |  |  | 92% (active) | 50% | 91.8% (active) | 95% (active) | 62% | 92.7% (active) | 95% (active) | 64% | 95.1% (active) | 96% (active) | 72% (active) | 93% (active)
9 | Oc1c(Cl)c(Cl)c(Cl)c(Cl)c1Cl | 14% and 30% | 99% (active) and 100% (active) | 80.8% (active) and 99% (active) | 16% and 23% | 100% (active) and 99% (active) | 99.8% (active) and 99% (active) |  |  |  | 5% and 13% | 99% (active) | 99.4% (active) and 99% (active) | 21% and 40% | 99% (active) | 90% (active) and 99% (active) | 13% and 39% | 98% (active) and 99% (active) | 97.5% (active) and 99.2% (active)
10 | Cc1cc(C)[n+](CCOc2ccc(/C(=C(/Cl)c3ccccc3)c3ccccc3)cc2)c(C)c1 | 99% (active) | 99% (active) | 91.7% (active) | 83% (active) | 83% (active) | 91.9% (active) | 97% (active) | 97% (active) | 91.7% (active) | 67% | 67% | 90% (active) | 82% (active) | 82% (active) | 89.8% (active) |  |  | 
11 | O=S(=O)(O)O |  |  |  |  |  |  |  |  |  |  |  |  |  |  | -10.7% and 13.2% and -10.6% |  |  | 
12 | Clc1ccc(-c2cc(=[N+]3CC[N+](=c4cc(-c5ccc(Cl)cc5)ss4)CC3)ss2)cc1 | 8% | 3% | 98.3% (active) | -158% | -3% | 98.2% (active) | 5% | -9% | 95.7% (active) | 3% | -2% | 98% (active) | 7% | 4% | 98.5% (active) |  |  | 
